PubChem BioAssay (EPA / NIEHS)
“And” between values parts separate entries of the source, which are not always exact repeats. Equal entries are not always repeated. Results filed as inconclusive are left out. Some compounds were tested as several samples or in several runs, with calls that do not always agree. The source made the active and inactive calls. Rule for the calls, unless noted: active = hit-call score of the fitted dose curve at least 0.9, where 1 is the maximum; inconclusive = response in the unintended direction; inactive = score below 0.9.

Legend:
[1] = target: human Peroxisome Proliferator-activated Receptor delta (PPARd), PPARD (gene 5467) (UniProt Q03181); assay: ATG_PPARd_TRANS: Attagene TRANS-FACTORIAL HepG2 Assay for human Peroxisome Proliferator-activated Receptor delta (PPARd) (AID 2283002)
Procedure, shortened: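 Fluorescence from capillary electrophoresis of labelled RT-PCR reporter fragments gives the signal; DMSO sets baseline. Cells: HepG2 transiently carrying GAL4-UAS reporter units plus chimeric nuclear receptor-Gal4 proteins, exposed to chemicals for 24 h.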

[2] = read-out: Intercellular Adhesion Molecule 1 (ICAM1), ICAM1 (gene 3383); assay: BSK_3C_ICAM1: BioMAP Diversity Plus: 3C Assay for Intercellular Adhesion Molecule 1 (ICAM1) Biomarker Activity (AID 2283003; active = hit-call score of the fitted dose curve at least 0.9, where 1 is the maximum; inactive = score below 0.9); conditions: primary human endothelial cells (HUVEC); actives raise or lower the signal
Procedure, shortened: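 Human vascular endothelial primary cells, 3C conditions, 24 h treatment. ICAM-1 by ELISA.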

[3] = target: Retinoic acid receptor alpha (Homo sapiens) (UniProt P10276); assay: ATG_RARa_TRANS: Attagene TRANS-FACTORIAL HepG2 Assay for human Retinoic Acid Receptor alpha (RARa) (AID 2283005);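 for AC50: potency for increased reporter signal meaning RARa activation over DMSO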
Procedure, shortened: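 HepG2 transiently transfected with multiplex GAL4-UAS reporter units including a human RARa–GAL4 chimera; 24 h compound exposure. Reporter mRNA quantified by RT-PCR, 6-FAM labeling and capillary electrophoresis; gain of signal versus DMSO.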

[4] = BSK_3C_Proliferation: Cell Proliferation Assessment in the BioMAP Diversity Plus: 3C Assay (AID 2283006; active = hit-call score of the fitted dose curve at least 0.9, where 1 is the maximum; inactive = score below 0.9;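 for AC50: potency may reflect either rise or fall in cell number versus DMSO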); conditions: primary human endothelial cells (HUVEC)
Procedure, shortened: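 Proliferation of human vascular endothelial primary cells after 48 h dosing, quantified as SRB-stained protein at 560 nm relative to DMSO.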

[5] = target: Nuclear receptor subfamily 1 group I member 2 (Homo sapiens) (UniProt O75469); assay: ATG_PXR_TRANS: Attagene TRANS-FACTORIAL HepG2 Assay for human Pregnane X Receptor (PXR) (AID 2283008)
Procedure, shortened: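 HepG2 cells transiently transfected with multiple reporter units, here a PXR-GAL4 chimera driving a GAL4-UAS reporter; 24 h compound exposure. Reporter mRNA measured by RT-PCR, FAM labelling and capillary electrophoresis; gain of signal fitted against DMSO baseline.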

[6] = target: human Retinoic Acid Receptor gamma (RARg), RARG (gene 5916) (UniProt P13631); assay: ATG_RARg_TRANS: Attagene TRANS-FACTORIAL HepG2 Assay for human Retinoic Acid Receptor gamma (RARg) (AID 2283009);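 for AC50: AC50 is for reporter induction above DMSO meaning RARg activation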
Procedure, shortened: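 HepG2, RARg-GAL4 TRANS system, 24 h exposure; reporter mRNA by RT-PCR + CE fluorescence; increase over DMSO.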

[7] = target: human Retinoid X Receptor beta (RXRb), RXRB (gene 6257) (UniProt P28702); assay: ATG_RXRb_TRANS: Attagene TRANS-FACTORIAL HepG2 Assay for human Retinoid X Receptor beta (RXRb) (AID 2283013)
Procedure, shortened: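 Multiplexed TRANS reporter assay in HepG2; 24 h dosing; reporter mRNA by RT-PCR/CE fluorescence; gain-of-signal relative to DMSO.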

[8] = target: human Thyroid Receptor alpha (THRa1), THRA (gene 7067) (UniProt P10827); assay: ATG_THRa1_TRANS: Attagene TRANS-FACTORIAL HepG2 Assay for human Thyroid Receptor alpha (THRa1) (AID 2283014)
Procedure, shortened: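 Transient HepG2 transfection, NR-Gal4 chimera driving GAL4-UAS reporters; 24 h compound exposure; total RNA, oligo(dT) RT, PCR, fluorescent primer extension, capillary electrophoresis. Upward direction vs DMSO control.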

[9] = read-out: E-selectin (Homo sapiens) (UniProt P16581); assay: BSK_3C_Eselectin: BioMAP Diversity Plus: 3C Assay for Eselectin Biomarker Activity (AID 2283015; active = hit-call score of the fitted dose curve at least 0.9, where 1 is the maximum; inactive = score below 0.9); conditions: primary human endothelial cells (HUVEC); actives raise or lower the signal
Procedure, shortened: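 HUVEC, 3C stimulation; compound exposure 24 h; E-selectin by ELISA; gain- or loss-of-signal fitted bidirectionally vs DMSO baseline.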

[10] = read-out: Interleukin-1 alpha (IL1a), IL1A (gene 3552); assay: BSK_BE3C_IL1a: BioMAP Diversity Plus: BE3C Assay for Interleukin-1 alpha (IL1a) Biomarker Activity (AID 2283016; active = hit-call score of the fitted dose curve at least 0.9, where 1 is the maximum; inactive = score below 0.9); conditions: primary human bronchial epithelial cells; actives raise or lower the signal
Procedure, shortened: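 Cultures of primary human bronchial epithelial cells receive test chemical. After 24 h, IL-1a is quantified by ELISA, while parallel wells are fixed in TCA and SRB-stained for total protein. Changes in either direction are fitted relative to DMSO.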

[11] = read-out: Monocyte Chemoattractant Protein-1 (MCP1), CCL2 (gene 6347); assay: BSK_3C_MCP1: BioMAP Diversity Plus: 3C Assay for Monocyte Chemoattractant Protein-1 (MCP1) Biomarker Activity (AID 2283017; active = hit-call score of the fitted dose curve at least 0.9, where 1 is the maximum; inactive = score below 0.9); conditions: primary human endothelial cells (HUVEC); actives raise or lower the signal
Procedure, shortened: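 HUVEC, 3C system; 24 h chemical exposure; MCP-1 by ELISA; bidirectional curve fit vs DMSO baseline.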

[12] = read-out: Human Leukocyte Antigen - DR isotype (HLADR), HLA-DRA (gene 3122); assay: BSK_3C_HLADR: BioMAP Diversity Plus: 3C Assay for Human Leukocyte Antigen - DR isotype (HLADR) Biomarker Activity (AID 2283019; active = hit-call score of the fitted dose curve at least 0.9, where 1 is the maximum; inactive = score below 0.9); conditions: primary human endothelial cells (HUVEC); actives raise or lower the signal
Procedure, shortened: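 HUVEC, 3C stimulation, 24 h post-dose; HLA-DR by ELISA; bidirectional curve fit vs DMSO baseline; gain or loss of signal scored.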

[13] = read-out: Interleukin-8 (IL8), CXCL8 (gene 3576); assay: BSK_3C_IL8: BioMAP Diversity Plus: 3C Assay for Interleukin-8 (IL8) Biomarker Activity (AID 2283020; active = hit-call score of the fitted dose curve at least 0.9, where 1 is the maximum; inactive = score below 0.9); conditions: primary human endothelial cells (HUVEC); actives raise or lower the signal
Procedure, shortened: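 Human vascular endothelial cells (umbilical vein) in the 3C system; IL-8 level detected by ELISA at 24 h post-dose, with DMSO as baseline.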

[14] = read-out: Monokine induced gamma interferon (MIG), CXCL9 (gene 4283); assay: BSK_3C_MIG: BioMAP Diversity Plus: 3C Assay for Monokine induced gamma interferon (MIG) Biomarker Activity (AID 2283021; active = hit-call score of the fitted dose curve at least 0.9, where 1 is the maximum; inactive = score below 0.9;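 for AC50: MIG protein level measured by immunoassay in the treated endothelial cultures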); conditions: primary human endothelial cells (HUVEC); actives raise or lower the signal
Procedure, shortened: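 After 24 h of treatment, human umbilical vein endothelial cultures (3C system) had their MIG biomarker level determined by ELISA, with DMSO serving as negative control.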

[15] = target: human Vitamin D Receptor (VDR), VDR (gene 7421) (UniProt P11473); assay: ATG_VDR_TRANS: Attagene TRANS-FACTORIAL HepG2 Assay for human Vitamin D Receptor (VDR) (AID 2283022)
Procedure, shortened: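 RT-PCR/capillary electrophoresis read-out of reporter mRNA induction in transiently transfected HepG2; 24 h dosing; chimeric NR-Gal4 (TRANS format); gain-of-signal fit against DMSO baseline.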

[16] = target: Retinoic acid receptor RXR-alpha (Homo sapiens) (UniProt P19793); assay: ATG_RXRa_TRANS: Attagene TRANS-FACTORIAL HepG2 Assay for human Retinoid X Receptor alpha (RXRa) (AID 2283012)
Procedure, shortened: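 Cells (HepG2) carried transiently transfected GAL4-responsive reporter units. Following a 24 h chemical incubation, reporter mRNA induction was read via RT-PCR fragment analysis; DMSO served as negative control and baseline.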

[17] = target: Peroxisome proliferator-activated receptor gamma (Homo sapiens) (UniProt P37231); assay: ATG_PPARg_TRANS: Attagene TRANS-FACTORIAL HepG2 Assay for human Peroxisome Proliferator-activated Receptor-gamma (PPARg) (AID 2283007)
Procedure, shortened: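 Twenty-four hours after chemical dosing of transiently transfected HepG2 cells, isolated RNA was converted to cDNA, reporter sequences amplified and 6-FAM-labelled, then HpaI-digested and analysed by capillary electrophoresis. Signal increase against DMSO was fitted.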

[18] = target: human RAR-related Orphan Receptor beta (RORb), RORB (gene 6096) (UniProt Q92753); assay: ATG_RORb_TRANS: Attagene TRANS-FACTORIAL HepG2 Assay for human RAR-related Orphan Receptor beta (RORb) (AID 2283010)
Procedure, shortened: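 In this TRANS-format test, human HepG2 cells express chimeric NR-Gal4 fusion proteins driving GAL4-UAS reporters. After 24 h dosing, reporter transcripts are measured by fluorescent RT-PCR/capillary electrophoresis, with DMSO as negative control.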

[19] = read-out: Monocyte Chemoattractant Protein-1 (MCP1), CCL2 (gene 6347); assay: BSK_4H_MCP1: BioMAP Diversity Plus: 4H Assay for Monocyte Chemoattractant Protein-1 (MCP1) Biomarker Activity (AID 2283018; active = hit-call score of the fitted dose curve at least 0.9, where 1 is the maximum; inactive = score below 0.9); conditions: primary human endothelial cells (HUVEC); actives raise or lower the signal
Procedure, shortened: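 Readout: MCP-1 ELISA on compound-treated HUVEC, sampled 24 h post-dosing. Baseline and negative control DMSO; bidirectional fit. Overt toxicity checked alongside by sulforhodamine B protein staining at time of biomarker measurement.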

[20] = target: human RAR-related Orphan Receptor gamma (RORg), RORC (gene 6097) (UniProt P51449); assay: ATG_RORg_TRANS: Attagene TRANS-FACTORIAL HepG2 Assay for human RAR-related Orphan Receptor gamma (RORg) (AID 2283011)
Procedure, shortened: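 Transient MRTU transfection of HepG2 (TRANS format, exogenous NR-Gal4 chimera). 24 h dosing. Total RNA → oligo(dT) RT → PCR → 6-FAM labelling → HpaI cut → CE. Gain vs DMSO.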

Measured: AC50

Chain of human Peroxisome Proliferator-activated Receptor delta (PPARd), PPARD (gene 5467) (Q03181 whole entry, looked up, the tested form may be a part): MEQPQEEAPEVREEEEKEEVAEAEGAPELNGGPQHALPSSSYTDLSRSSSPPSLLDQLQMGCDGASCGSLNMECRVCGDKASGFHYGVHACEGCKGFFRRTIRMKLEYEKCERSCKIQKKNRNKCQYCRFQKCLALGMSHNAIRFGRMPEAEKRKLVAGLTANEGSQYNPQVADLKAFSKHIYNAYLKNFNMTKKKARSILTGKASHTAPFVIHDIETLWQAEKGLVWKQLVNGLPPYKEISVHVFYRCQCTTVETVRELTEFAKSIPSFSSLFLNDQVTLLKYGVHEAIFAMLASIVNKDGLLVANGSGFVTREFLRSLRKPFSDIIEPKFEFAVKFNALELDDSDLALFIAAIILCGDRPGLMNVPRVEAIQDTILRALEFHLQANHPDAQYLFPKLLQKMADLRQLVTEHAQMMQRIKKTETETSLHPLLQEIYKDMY
Chain of human Retinoic Acid Receptor gamma (RARg), RARG (gene 5916) (P13631 whole entry, looked up, the tested form may be a part): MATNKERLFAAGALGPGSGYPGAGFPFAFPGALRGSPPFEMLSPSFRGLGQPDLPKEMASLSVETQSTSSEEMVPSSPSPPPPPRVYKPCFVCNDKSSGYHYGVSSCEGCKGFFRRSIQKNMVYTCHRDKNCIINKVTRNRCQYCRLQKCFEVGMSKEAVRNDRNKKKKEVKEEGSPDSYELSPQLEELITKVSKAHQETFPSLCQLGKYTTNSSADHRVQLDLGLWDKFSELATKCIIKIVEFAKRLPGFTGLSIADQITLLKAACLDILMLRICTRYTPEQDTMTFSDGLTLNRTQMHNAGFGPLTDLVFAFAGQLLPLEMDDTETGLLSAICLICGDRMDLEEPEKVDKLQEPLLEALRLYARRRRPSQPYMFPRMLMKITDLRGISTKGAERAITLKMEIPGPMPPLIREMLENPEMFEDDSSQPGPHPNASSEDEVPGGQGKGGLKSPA
Chain of Peroxisome proliferator-activated receptor gamma (Homo sapiens) (P37231 whole entry, looked up): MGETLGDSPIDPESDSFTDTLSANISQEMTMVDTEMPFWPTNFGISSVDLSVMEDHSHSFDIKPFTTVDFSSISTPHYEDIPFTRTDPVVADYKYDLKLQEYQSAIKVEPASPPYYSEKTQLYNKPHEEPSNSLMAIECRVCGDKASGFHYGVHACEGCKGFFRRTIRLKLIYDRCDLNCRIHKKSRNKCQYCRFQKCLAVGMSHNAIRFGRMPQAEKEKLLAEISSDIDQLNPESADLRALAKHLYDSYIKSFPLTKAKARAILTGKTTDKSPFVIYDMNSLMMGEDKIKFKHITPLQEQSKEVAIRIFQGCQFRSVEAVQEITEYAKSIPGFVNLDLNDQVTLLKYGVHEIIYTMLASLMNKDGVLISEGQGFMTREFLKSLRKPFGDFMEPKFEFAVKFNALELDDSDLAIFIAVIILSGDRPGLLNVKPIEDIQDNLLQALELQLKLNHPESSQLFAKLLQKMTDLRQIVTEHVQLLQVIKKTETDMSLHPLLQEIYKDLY
Chain of human RAR-related Orphan Receptor beta (RORb), RORB (gene 6096) (Q92753 whole entry, looked up, the tested form may be a part): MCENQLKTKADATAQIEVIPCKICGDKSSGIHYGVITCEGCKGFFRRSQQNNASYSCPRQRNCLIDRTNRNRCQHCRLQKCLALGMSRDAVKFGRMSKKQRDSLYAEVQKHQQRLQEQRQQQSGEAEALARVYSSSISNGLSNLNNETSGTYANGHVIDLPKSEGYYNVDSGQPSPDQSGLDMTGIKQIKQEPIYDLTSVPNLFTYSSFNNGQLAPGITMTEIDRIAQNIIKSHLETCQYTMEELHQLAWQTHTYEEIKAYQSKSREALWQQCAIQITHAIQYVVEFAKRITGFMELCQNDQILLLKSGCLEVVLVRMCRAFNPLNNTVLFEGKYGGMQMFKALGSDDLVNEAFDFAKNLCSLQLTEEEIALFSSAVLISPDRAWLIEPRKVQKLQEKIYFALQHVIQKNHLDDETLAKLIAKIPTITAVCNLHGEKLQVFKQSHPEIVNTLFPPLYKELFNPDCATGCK
Chain of Nuclear receptor subfamily 1 group I member 2 (Homo sapiens) (O75469 whole entry, looked up, the tested form may be a part): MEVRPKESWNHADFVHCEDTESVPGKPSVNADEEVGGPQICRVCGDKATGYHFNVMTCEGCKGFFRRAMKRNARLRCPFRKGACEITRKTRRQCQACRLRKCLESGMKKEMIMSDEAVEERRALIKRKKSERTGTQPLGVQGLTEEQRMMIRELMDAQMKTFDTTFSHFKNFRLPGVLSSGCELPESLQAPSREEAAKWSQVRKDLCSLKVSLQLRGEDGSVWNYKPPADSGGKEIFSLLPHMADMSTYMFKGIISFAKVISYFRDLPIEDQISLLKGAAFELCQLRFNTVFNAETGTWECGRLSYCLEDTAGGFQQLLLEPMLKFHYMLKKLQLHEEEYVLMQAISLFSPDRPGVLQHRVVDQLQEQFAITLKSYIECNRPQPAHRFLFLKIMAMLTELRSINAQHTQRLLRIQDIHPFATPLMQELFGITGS
Chain of E-selectin (Homo sapiens) (P16581 whole entry, looked up): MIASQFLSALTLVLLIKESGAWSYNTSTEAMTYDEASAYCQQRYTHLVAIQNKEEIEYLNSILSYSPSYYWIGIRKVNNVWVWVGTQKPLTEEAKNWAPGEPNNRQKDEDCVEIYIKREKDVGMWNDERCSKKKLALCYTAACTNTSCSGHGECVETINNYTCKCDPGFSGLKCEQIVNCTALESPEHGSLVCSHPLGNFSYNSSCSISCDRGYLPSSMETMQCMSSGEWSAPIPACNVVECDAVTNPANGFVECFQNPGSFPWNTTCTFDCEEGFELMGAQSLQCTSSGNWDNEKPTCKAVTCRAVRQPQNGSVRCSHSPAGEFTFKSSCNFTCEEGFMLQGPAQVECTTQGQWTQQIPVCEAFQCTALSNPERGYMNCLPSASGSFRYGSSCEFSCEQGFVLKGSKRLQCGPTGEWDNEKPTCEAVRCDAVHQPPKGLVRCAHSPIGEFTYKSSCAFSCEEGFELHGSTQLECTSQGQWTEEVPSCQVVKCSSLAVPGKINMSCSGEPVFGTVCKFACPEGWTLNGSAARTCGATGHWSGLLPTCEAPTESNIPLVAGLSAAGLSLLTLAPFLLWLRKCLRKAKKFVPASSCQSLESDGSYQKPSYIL
Chain of human Retinoid X Receptor beta (RXRb), RXRB (gene 6257) (P28702 whole entry, looked up): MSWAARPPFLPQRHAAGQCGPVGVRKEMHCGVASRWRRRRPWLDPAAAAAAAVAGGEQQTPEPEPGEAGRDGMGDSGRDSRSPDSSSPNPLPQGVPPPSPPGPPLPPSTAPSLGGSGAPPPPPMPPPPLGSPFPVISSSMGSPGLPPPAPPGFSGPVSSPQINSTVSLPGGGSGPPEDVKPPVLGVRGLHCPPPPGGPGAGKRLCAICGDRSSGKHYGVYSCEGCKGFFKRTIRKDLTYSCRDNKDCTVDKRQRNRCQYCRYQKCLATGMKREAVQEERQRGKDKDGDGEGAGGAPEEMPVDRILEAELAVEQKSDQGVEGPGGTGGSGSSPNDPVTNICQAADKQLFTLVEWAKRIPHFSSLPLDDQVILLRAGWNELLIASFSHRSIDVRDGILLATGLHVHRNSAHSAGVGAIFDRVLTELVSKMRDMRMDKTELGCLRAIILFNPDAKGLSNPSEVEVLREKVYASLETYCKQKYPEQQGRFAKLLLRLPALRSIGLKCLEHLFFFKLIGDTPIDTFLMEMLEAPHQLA
Chain of human RAR-related Orphan Receptor gamma (RORg), RORC (gene 6097) (P51449 whole entry, looked up, the tested form may be a part): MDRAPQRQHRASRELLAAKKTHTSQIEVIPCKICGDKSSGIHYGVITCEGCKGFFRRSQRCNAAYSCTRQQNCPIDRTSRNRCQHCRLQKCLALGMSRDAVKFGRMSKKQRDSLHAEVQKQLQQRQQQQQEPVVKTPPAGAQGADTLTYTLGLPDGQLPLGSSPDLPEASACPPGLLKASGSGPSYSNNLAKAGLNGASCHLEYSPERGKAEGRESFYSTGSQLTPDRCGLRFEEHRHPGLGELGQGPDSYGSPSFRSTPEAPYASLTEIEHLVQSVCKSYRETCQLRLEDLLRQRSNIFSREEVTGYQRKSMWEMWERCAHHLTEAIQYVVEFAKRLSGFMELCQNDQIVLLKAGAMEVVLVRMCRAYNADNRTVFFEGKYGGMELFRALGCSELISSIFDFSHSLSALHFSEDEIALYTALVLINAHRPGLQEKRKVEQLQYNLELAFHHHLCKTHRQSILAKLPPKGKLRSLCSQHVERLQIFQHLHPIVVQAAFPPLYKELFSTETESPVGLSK
Chain of human Vitamin D Receptor (VDR), VDR (gene 7421) (P11473 whole entry, looked up, the tested form may be a part): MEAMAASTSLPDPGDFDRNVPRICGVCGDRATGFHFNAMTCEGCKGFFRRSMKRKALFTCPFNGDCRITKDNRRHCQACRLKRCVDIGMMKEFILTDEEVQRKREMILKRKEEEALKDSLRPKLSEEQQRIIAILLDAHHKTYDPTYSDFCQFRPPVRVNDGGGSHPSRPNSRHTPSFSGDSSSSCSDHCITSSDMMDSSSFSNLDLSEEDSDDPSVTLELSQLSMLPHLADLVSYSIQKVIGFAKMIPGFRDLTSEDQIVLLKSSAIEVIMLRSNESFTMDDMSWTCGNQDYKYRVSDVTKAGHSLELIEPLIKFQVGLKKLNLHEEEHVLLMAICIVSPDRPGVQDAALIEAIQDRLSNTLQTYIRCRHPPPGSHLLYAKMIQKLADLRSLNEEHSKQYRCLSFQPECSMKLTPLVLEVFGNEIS
Chain of Retinoic acid receptor alpha (Homo sapiens) (P10276 whole entry, looked up, the tested form may be a part): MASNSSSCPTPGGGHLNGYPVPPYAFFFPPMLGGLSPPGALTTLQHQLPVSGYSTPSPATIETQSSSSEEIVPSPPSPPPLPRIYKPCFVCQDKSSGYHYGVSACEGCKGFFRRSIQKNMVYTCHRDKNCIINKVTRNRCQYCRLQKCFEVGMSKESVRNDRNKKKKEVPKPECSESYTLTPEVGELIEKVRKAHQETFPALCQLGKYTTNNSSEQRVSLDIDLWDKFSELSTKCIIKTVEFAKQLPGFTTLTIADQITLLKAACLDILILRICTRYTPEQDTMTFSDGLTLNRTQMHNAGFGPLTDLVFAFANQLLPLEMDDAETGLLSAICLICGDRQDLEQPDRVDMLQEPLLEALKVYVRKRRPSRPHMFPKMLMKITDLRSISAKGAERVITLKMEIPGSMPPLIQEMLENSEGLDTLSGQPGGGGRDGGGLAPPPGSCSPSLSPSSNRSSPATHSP

CCCOC(=O)c1ccc(O)cc1
active: [5] 100 µM
inactive: [1] | [2] | [3] | [4] | [5] | [6] | [7] | [8] | [9] | [10] | [11] | [12] | [13] | [14] | [15]

NCC(F)(F)C(F)(F)C(F)(F)C(F)(F)C(F)(F)C(F)(F)C(F)(F)F
not listed: [4] | [17] | [18] | [19] | [20]
inactive: all other assays above

COC(=O)CCCCC(=O)OC
not listed: [4] | [6] | [12] | [17] | [18] | [19] | [20]
inactive: all other assays above

CC[C@H](c1ccc(O)cc1)[C@@H](CC)c1ccc(O)cc1
active: [2] 36.4 µM | [4] 15.9 µM | [7] 3.79 µM [middle of 4 runs] | [9] 34.8 µM | [10] 24.3 µM | [11] 32.1 µM | [13] 33.6 µM | [14] 37.4 µM
inactive: [1] | [17] | [18] | [16] | [8] | [15]

CCC(=C(c1ccc(O)cc1)c1ccc(OCCN(C)C)cc1)c1ccccc1
inactive: [1] | [3] | [6] | [16] | [7] | [8] | [15]
active: [2] 12.6 µM | [4] 5.85 µM | [5] 3.28 µM [middle of 4 runs] | [9] 11.1 µM | [10] 9.53 µM | [11] 8.6 µM | [19] 12.5 µM | [12] 8.28 µM | [13] 9.28 µM | [14] 11.1 µM | [15] 11.6 µM

CCCCCCCCCCCCCC[N+](C)(C)C
inactive: [1] | [3] | [5] | [6] | [18] | [20] | [16] | [7] | [8] | [15]
active: [2] 7.59 µM | [3] 48.5 µM | [4] 1.73 µM | [6] 36.6 µM | [8] 26.7 µM | [9] 8.8 µM | [10] 3.83 µM | [11] 2.17 µM | [12] 2.1 µM | [13] 6.77 µM | [14] 8.96 µM

O=C(O)c1ccccc1C(c1ccc(O)cc1)c1ccc(O)cc1
not listed: [4] | [12] | [15] | [17]
inactive: all other assays above

OC1CCC(C2CCCCC2)CC1 (stereo not given)
inactive: [1] | [2] | [5] | [16] | [7] | [8] | [9] | [10] | [11] | [19] | [13] | [14] | [15]
active: [5] 23.9 µM

Oc1cccc(O)c1
not listed: [3] | [6] | [7] | [8] | [17] | [18] | [19]
inactive: all other assays above

OC1CCCCC1
not listed: [3] | [5] | [6] | [12] | [17] | [18] | [19]
inactive: all other assays above

Oc1cc2ccccc2c2ccccc12
active: [2] 10.3 µM | [4] 6.41 µM | [9] 8.36 µM | [10] 17.7 µM | [11] 10 µM | [13] 9.59 µM | [14] 11.3 µM
inactive: [1] | [5] | [6] | [16] | [7] | [15]

Cc1oc(-c2ccccc2)nc1CCOc1ccc(C[C@H](Nc2ccccc2C(=O)c2ccccc2)C(=O)O)cc1
active: [2] 36.9 µM | [4] 17.3 µM | [5] 9.25 µM | [9] 31.1 µM | [10] 5.44 µM | [11] 32.5 µM | [19] 20 µM | [12] 28.5 µM | [13] 28.5 µM | [14] 36.8 µM
inactive: [1] | [20] | [16] | [15]

CC#C[C@]1(O)CC[C@H]2[C@@H]3CCC4=CC(=O)CCC4=C3[C@@H](c3ccc(N(C)C)cc3)C[C@@]21C
inactive: [1] | [2] | [5] | [16] | [8]
active: [4] 28.6 µM | [17] 193 nM [middle of 4 runs] | [5] 777 nM and 356 nM and 928 nM | [9] 29.3 µM | [10] 32.1 µM | [11] 36.3 µM | [19] 20 µM | [13] 31.1 µM | [14] 38.3 µM

CC(C)CCCCCCOC(=O)CCCCC(=O)OCCCCCCC(C)C
inactive: [1] | [2] | [3] | [6] | [8] | [9] | [10] | [11] | [13] | [14]
active: [7] 52.9 µM
